# An excerpt weighted towards active compounds, which were near 4.7% of everything screened.
# eIF4H inh: inhibitors of RNA binding by human eIF4H | eIF4H fluorescence polarization binding assay | inhibition, % at 35 µM | 0.94% of 290,000 active | AID 2012;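 note: calls also rest on retests at 20 µM and on dose response follow-up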
# PABP1 MLLE inh: inhibitors of microRNA-mediated deadenylation, human PABP1 MLLE binding; 0.36% of 360,000 active; inhibition, % at 20 µM; P11940; GST-MLLE / FITC-PAM2 fluorescence polarization; AID 588489; in the data active = inhibition above about 35%, passing the limit was not always enough;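 note: plate controls were DMSO wells with GST-MLLE for no effect and wells lacking GST-MLLE protein for full effect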
# Efflux pump mplx: antifungal efflux pump inhibition, Nile Red retention; S. cerevisiae Candida pump triplex; inhibition, % at 10 µM; 0.44% of 330,000 active;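 active = plate passing quality check with inhibition over a set limit, or well fluorescence over plate mean plus 4 SD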;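 note: Nile Red retained in pooled yeast measured as flow cytometry median fluorescence; 0% = buffer negative control and 100% = Enniatin B positive control; higher means more Nile Red kept so more efflux inhibition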
# ALR H2O2 inh: inhibitors of human sulfhydryl oxidase ALR; P55789; purified ALR, DTT oxidation, H2O2 HRP-luminol luminescence; inhibition, % (concentration not given with the values); 3.8% of 290,000 active; AID 485317;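 active = mean replicate inhibition above about 79%, with every replicate also reaching it, limit read from the data; inconclusive = only one of the two criteria met; inactive = mean below limit and not every replicate reaching it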
# Target sequence (P55789 whole entry, looked up): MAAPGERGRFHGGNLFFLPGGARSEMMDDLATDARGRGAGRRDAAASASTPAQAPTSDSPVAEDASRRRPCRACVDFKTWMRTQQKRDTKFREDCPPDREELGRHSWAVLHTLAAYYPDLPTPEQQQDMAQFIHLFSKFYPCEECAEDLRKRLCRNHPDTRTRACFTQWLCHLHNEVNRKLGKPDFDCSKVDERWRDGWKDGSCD
# UBC9 SUMO inh: inhibitors of human SUMOylation (UBC9) | P63279 | HTRF SUMOylation assay, SAE1/SAE2 + UBC9, in vitro | inhibition, % at 35 µM | 0.36% of 290,000 active | AID 2006; in the data active = inhibition above about 50%, passing the limit was not always enough; inconclusive = no clear call, values can overlap the other calls
# Target sequence (P63279 whole entry, looked up): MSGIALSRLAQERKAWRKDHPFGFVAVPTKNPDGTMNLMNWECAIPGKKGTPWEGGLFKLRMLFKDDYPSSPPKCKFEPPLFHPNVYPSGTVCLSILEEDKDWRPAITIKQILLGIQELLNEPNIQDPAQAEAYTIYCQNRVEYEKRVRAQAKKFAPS
# PABP FP inh: blocks human PABP binding to poly(A) RNA | fluorescence polarization | 1% of 290,000 active | P11940 | inhibition, % at 35 µM;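 note: calls also rest on retests at 20 µM and on dose response follow-up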
# * marks the source's active call; other numbers are inactive results; ? = inconclusive; nt = not tested or not shown. Unless noted, the rule behind the calls is not given here.
SMILES,eIF4H inh,PABP1 MLLE inh,Efflux pump mplx,ALR H2O2 inh,UBC9 SUMO inh,PABP FP inh
COc1cc2cc(C(=O)Nc3ccc4c(c3)OCCO4)[nH]c2cc1OC,nt,3.2,0.0,-15.3,nt,nt
OC(CN(c1ccccc1)c1ccccc1)Cn1cnc2ccccc21 (stereo unspecified),-6.3,-5.8,-0.2,98.7*,8.6,7.8
CCCS(=O)(=O)NC(=O)C1(C)CCCN(C(=O)c2ccc(C#N)cc2)C1 (stereo unspecified),nt,2.7,nt,nt,nt,nt
CCOC(=O)N1CCC(N2C(=O)c3ccccc3C2Nc2ccc(C)cc2)CC1 (stereo unspecified),-1.2,-6.3,0.1,98.7*,12.3,-0.6
CCCCOc1nc2ccccc2nc1C(C#N)S(=O)(=O)c1ccccc1 (stereo unspecified),-6.0,0.2,0.0,10.6,7.0,7.4
CC1(C)CC(=O)C(Sc2nnc(-c3ccc(NS(C)(=O)=O)cc3)n2Cc2ccco2)C(=O)C1,-9.4,-53.2,0.1,91.5*,-2.9,0.7
CCOC(=O)N1CCC(NC(=O)c2cc(C(=O)Nc3ccc(S(=O)(=O)N4CCOCC4)cc3)ccc2CO)CC1,5.6,12.8,-0.1,1.0,19.4,-5.2
O=C(Nc1nc2ccc(C(=O)N3CCCCC3)cc2s1)C1CCCCC1,-3.6,12.9,-0.1,9.4,-5.4,-7.4
Cc1ccc(-c2nc(CS(=O)CC(=O)NC3CCCCC3)c(C)o2)cc1 (stereo unspecified),-3.9,-6.5,0.1,98.8*,6.4,-15.2
CC(C)(C)c1nnc(NC(=O)c2ccc3c(c2)OCO3)s1,1.9,34.2,0.1,-1.4,8.5,-3.3
COc1ccc(S(=O)(=O)N2CCOC2CNC(=O)C(=O)NCCc2ccccc2OC)cc1 (stereo unspecified),1.9,-0.5,0.0,nt,2.1,-17.5
Cc1nn(CCc2n[nH]c(=S)n2-c2cccc(Cl)c2)c(C)c1[N+](=O)[O-],-12.8,-16.9,-0.1,44.2,9.6,-6.4
CC(C)(C)SCCNC(=O)/C=C/c1ccc(F)cc1,2.6,17.4,-0.1,-3.2,1.6,34.9
COc1ccccc1CNCC(=O)N1CC(=O)Nc2ccccc21,11.2,3.8,0.0,-0.3,4.2,1.5
O=C(CSc1nnc(-c2ccc(F)cc2)c2ccccc12)Nc1cccc(Cl)c1,0.3,-12.5,0.0,-8.7,-38.5,5.1
O=[N+]([O-])c1ccc(Cl)c(/C=N/n2c(C3CCCCC3)n[nH]c2=S)c1,-0.9,-86.8,0.0,98.6*,7.8,-4.5
CC(NCCCSc1ccccc1)C(O)c1ccc(O)cc1 (stereo unspecified),nt,-5.2,nt,nt,nt,nt
CC(Nc1ccc(Cl)cc1)c1cc(Cl)ccc1O (stereo unspecified),-0.5,-4.7,0.0,99.1*,4.2,2.1
C/C(=N\Nc1ccccn1)c1ccc(Br)s1,nt,-6.3,0.1,98.7*,nt,nt
O=C(CSc1nnc(-c2cccnc2)o1)Nc1ccccc1F,nt,44.3*,-0.1,3.1,nt,nt
c1ccc(-c2cc3c(N4CCOCC4)ncnc3s2)cc1,7.9,-7.7,0.0,97.2*,19.7,3.0
COc1cccc(-c2nc(CSCC(=O)NCC3CCCO3)c(C)o2)c1 (stereo unspecified),-5.3,45.6*,0.1,99.1*,-8.4,-1.0
CS(=O)(=O)c1ccc(C(=O)Nc2ccc(N3CCCC3)cc2)c(Cl)c1,81.9*,0.3,-0.1,53.4,-10.5,6.5*
C=C1CCN([C@@H](Cc2ccccc2)C(=O)NC2CCN(Cc3ccccc3)CC2)S(=O)(=O)c2ccccc21,nt,-8.8,nt,-7.4,nt,nt
O/N=C(\c1ccccc1)C(O)c1ccccc1 (stereo unspecified),-23.5,1.9,-0.4,-7.5,16.7,-9.9
SMILES,eIF4H inh,PABP1 MLLE inh,Efflux pump mplx,ALR H2O2 inh,UBC9 SUMO inh,PABP FP inh
O=C(CN(C(=O)c1csnn1)c1cccc(Cl)c1)NC1CCCCC1,-5.0,13.9,-0.1,-3.3,17.0,5.9
CCCN1C(=O)c2cc(C(=O)O)ccc2C1O (stereo unspecified),-5.0,3.2,0.0,-16.7,21.7,-8.0
CC(C)Cc1nnc(NC(=O)c2cc3c(s2)CCC3)s1,54.2*,-23.7,-0.1,-9.4,-13.1,16.2
Cc1cccc2cc(CN(CCCN(C)C)C(=S)NCCc3ccccc3)c(=O)[nH]c12,2.5,-122.4,0.0,nt,-3.8,-2.9
Cc1ccc(N=Cc2cccc(O)c2O)c(C)c1,99.2*,5.0,-0.1,-7.1,8.9,30.8*
COc1ccccc1C(=O)Nc1ccnn1C1CCN(C2CCCCC2)CC1,nt,-24.0,nt,nt,nt,nt
COC(=O)c1ccccc1NC(=O)c1noc2c1CCC2,83.0*,22.4,0.0,-8.3,-3.8,56.0*
O=c1[nH]c(/C=C/c2ccc(Cl)cc2Cl)c([N+](=O)[O-])c(=O)[nH]1,-4.4,-10.3,0.0,97.0*,25.3,-5.0
CCOC(=O)c1c2c3c(cccc3n(C)c1=O)C(=O)c1ccccc1-2,-9.0,61.7*,0.0,-23.6,25.3,-15.5
Cc1cccc(/C=N/NC(=O)Cn2nc(C)cc2C)n1,102.5*,3.8,0.3,-3.0,7.7,3.8*
O=C(NCCCn1ccnc1)C(=O)NCC(c1ccco1)N1CCN(c2ccccc2)CC1 (stereo unspecified),-10.8,-4.3,0.0,99.1*,13.3,-10.2
O=[N+]([O-])c1ccc(O)c(-c2cc(C(F)(F)F)nc(-c3ccccc3)n2)c1,-5.1,6.9,0.0,1.2,-14.1,-2.4
CC1CCN(CC(O)COC2CC(C)CC(C)(C)C2)CC1 (stereo unspecified),nt,1.4,-0.1,-2.7,nt,nt
FC(F)(F)c1ccc(Cl)c(-n2c(-c3cc(C4CC4)[nH]n3)n[nH]c2=S)c1,3.2,-32.5,0.1,77.8*,-3.3,5.7
Cc1ccc(NC(=S)Nc2cccc3cnccc23)cc1,20.5,18.6,-0.1,-8.3,99.8*,-20.0
CC(=O)Nc1cccc(-c2csc(C(O)c3ccccc3)n2)c1 (stereo unspecified),nt,9.2,nt,nt,nt,nt
COCCn1c(=S)[nH]c2cc(C(=O)NCC3CCCO3)ccc2c1=O (stereo unspecified),-6.4,-61.0,0.0,98.3*,-3.0,5.5
Cc1ccc(C2=NN(S(C)(=O)=O)C(c3cccs3)C2)cc1 (stereo unspecified),-0.6,-4.7,0.2,-0.3,-6.2,7.7
O=C(CSc1nnc(-c2ccccc2)n1-c1ccccc1)c1cccs1,-8.2,-32.6,0.2,-7.9,27.1,5.7
Cc1ccccc1C(=O)c1cccn1CC(=O)NC(C)c1ccccc1 (stereo unspecified),-3.8,-15.5,0.0,0.0,-3.0,-4.4
Cc1c(CC(=O)N2CCC(O)CC2)c(=O)oc2cc3c(cc12)CCC1(CCCCC1)O3,nt,-6.5,nt,nt,nt,nt
COC(=O)C1CSC(C(=O)OC)N1C(=O)CN1CCN(c2ccccc2)CC1 (stereo unspecified),3.9,7.5,-0.1,91.2*,5.1,-5.5
O=C(CSc1nc2[nH]c(=O)cc(O)c2s1)Nc1nccs1,nt,19.3,-0.1,95.3*,nt,nt

# Screening results (PubChem)
